In publication PMC7862700, “An all-to-all approach to the identification of sequence-specific readers for epigenetic DNA modifications on cytosine”:

Experiments:
Experiment in all cases: DAPPL (digital affinity profiling via proximity ligation, sequencing); 10 mM Tris-HCl pH 7.5, 50 mM NaCl, 1 mM DTT, 4% glycerol, room temperature, 30 min; GST-TFs on glutathione beads, 16-mer random dsDNA library, 0.1% formaldehyde crosslink after washing; high values mean tight binding
FEV = target: T1, FEV (Homo sapiens, UniProt Q99581 1-238); conditions: protein: recombinant; tags: N-terminal GST; dsDNA, one strand shown
T1 sequence: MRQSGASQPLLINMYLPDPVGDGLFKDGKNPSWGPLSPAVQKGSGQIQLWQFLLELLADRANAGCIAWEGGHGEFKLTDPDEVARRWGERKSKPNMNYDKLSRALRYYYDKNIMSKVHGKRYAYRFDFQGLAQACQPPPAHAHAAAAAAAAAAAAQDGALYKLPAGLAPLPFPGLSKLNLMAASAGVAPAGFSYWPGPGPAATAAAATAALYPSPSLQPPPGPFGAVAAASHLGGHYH
Outline: (§1)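 Binding signal is each hexamer's read frequency for a factor divided by its frequency in the tag-only sample. The factors were GST-fused human transcription factors from yeast, captured on glutathione beads, DNA-barcoded and pooled with that sample. Pools were incubated with 200 nmole of a random double-stranded 16-mer DNA library in Tris/NaCl/DTT/glycerol buffer at room temperature for 30 min, then washed, crosslinked with 0.1% formaldehyde, proximity-ligated with BsaI/T4 ligase (1 h, 37 °C), PCR-amplified and sequenced on an Illumina NextSeq500.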

ETV5 = ETV5 (Homo sapiens, UniProt P41161 1-510); conditions: protein: recombinant; tags: N-terminal GST; dsDNA, one strand shown
ETV5, sequence (P41161 whole entry): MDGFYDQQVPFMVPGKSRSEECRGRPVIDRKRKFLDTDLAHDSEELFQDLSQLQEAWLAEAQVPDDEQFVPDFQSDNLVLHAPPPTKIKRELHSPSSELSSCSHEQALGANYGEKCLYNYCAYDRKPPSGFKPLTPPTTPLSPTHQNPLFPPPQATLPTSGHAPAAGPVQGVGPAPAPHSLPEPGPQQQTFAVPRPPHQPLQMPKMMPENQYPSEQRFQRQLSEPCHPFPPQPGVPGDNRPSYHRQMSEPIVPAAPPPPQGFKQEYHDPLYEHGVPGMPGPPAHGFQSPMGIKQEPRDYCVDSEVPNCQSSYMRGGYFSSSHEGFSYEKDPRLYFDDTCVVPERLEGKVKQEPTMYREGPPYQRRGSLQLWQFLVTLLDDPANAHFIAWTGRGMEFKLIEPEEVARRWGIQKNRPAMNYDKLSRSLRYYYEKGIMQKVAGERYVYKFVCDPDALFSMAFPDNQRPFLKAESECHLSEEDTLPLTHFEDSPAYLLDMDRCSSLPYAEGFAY
Outline: as §1

HSF1 = HSF1 (Homo sapiens, UniProt Q00613 1-529); conditions: protein: recombinant; tags: N-terminal GST; chain copies: 3; dsDNA, one strand shown
HSF1, sequence (Q00613 whole entry): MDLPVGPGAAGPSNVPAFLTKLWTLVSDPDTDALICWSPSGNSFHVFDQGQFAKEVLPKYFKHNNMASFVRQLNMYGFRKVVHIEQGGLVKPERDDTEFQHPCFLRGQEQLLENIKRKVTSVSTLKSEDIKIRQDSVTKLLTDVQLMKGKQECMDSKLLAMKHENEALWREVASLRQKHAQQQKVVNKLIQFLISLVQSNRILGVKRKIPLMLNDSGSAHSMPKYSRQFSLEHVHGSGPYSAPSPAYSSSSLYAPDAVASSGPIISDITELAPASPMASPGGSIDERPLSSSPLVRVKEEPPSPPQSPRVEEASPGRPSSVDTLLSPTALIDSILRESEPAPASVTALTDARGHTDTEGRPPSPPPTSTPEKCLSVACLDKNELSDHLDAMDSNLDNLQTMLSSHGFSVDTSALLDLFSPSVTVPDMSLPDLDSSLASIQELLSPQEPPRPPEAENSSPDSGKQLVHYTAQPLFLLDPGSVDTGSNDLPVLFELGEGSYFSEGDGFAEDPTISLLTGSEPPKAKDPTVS
Outline: as §1

SPIC = target: T2, SPIC (Homo sapiens, UniProt Q8N5J4 1-248); conditions: protein: recombinant; tags: N-terminal GST; dsDNA, one strand shown
T2 sequence: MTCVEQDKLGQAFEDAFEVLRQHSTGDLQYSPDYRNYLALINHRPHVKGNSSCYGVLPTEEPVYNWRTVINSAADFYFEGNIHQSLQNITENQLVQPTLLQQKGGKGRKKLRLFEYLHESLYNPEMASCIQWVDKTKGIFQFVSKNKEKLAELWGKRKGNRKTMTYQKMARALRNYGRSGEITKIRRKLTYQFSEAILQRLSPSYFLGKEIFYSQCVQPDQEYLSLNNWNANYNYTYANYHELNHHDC
Outline: as §1

ELF4 = ELF4 (Homo sapiens, UniProt Q99607 1-663); conditions: protein: recombinant; tags: N-terminal GST; dsDNA, one strand shown
ELF4, sequence (Q99607 whole entry): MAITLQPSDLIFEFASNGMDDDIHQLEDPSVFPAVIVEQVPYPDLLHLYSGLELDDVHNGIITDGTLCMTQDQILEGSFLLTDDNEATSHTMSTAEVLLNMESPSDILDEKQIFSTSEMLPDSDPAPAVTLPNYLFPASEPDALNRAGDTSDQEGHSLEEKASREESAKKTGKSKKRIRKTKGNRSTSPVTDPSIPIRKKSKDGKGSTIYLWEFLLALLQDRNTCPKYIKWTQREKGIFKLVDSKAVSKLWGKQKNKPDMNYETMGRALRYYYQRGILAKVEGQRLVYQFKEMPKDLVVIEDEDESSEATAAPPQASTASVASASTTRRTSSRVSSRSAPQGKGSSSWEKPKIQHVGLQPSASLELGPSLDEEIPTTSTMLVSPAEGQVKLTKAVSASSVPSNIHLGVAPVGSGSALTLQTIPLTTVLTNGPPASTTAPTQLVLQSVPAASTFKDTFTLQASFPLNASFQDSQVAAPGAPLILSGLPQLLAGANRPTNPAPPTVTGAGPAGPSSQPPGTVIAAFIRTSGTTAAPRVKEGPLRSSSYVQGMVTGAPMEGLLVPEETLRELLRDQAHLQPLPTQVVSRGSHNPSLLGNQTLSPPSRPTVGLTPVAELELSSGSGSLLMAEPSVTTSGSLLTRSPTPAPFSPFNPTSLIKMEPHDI
Outline: as §1

ELK4 = target: T3, ELK4 (Homo sapiens, UniProt P28324-2 1-405); conditions: protein: recombinant; tags: N-terminal GST; dsDNA, one strand shown
T3 sequence: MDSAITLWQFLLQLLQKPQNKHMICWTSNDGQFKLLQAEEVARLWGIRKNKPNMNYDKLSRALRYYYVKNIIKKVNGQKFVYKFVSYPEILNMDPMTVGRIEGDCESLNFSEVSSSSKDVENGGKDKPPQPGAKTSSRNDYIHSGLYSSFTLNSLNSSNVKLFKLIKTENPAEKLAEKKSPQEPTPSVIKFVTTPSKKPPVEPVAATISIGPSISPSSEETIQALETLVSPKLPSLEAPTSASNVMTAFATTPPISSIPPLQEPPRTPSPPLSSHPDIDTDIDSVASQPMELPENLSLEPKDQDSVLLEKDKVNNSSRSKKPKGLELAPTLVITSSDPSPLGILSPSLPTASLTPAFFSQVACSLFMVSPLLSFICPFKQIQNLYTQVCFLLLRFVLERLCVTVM
Outline: as §1

ETV2 = target: T4, ETV2 (Homo sapiens, UniProt O00321 1-342); conditions: protein: recombinant; tags: N-terminal GST; dsDNA, one strand shown
T4 sequence: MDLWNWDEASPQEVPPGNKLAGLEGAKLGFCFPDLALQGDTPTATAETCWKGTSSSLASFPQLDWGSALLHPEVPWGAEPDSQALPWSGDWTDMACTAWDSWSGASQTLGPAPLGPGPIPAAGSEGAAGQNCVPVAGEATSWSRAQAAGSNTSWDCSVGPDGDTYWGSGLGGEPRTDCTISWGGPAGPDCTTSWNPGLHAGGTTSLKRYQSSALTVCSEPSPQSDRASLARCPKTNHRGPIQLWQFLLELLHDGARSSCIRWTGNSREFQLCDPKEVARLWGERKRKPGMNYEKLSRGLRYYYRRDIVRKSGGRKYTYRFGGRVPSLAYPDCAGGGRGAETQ
Outline: as §1

ELF3 = target: T5, ELF3 (Homo sapiens, UniProt P78545 1-371); conditions: protein: recombinant; tags: N-terminal GST; dsDNA, one strand shown
T5 sequence: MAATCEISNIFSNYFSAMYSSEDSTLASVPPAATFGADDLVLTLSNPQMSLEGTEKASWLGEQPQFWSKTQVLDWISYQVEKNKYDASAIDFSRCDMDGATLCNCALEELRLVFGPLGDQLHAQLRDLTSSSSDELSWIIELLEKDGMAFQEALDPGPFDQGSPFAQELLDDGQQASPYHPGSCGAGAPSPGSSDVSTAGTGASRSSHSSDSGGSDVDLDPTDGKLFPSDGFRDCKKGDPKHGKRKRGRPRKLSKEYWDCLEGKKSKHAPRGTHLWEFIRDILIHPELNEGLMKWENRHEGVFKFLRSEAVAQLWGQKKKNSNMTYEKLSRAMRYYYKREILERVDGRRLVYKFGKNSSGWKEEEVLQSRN
Outline: as §1

CRX = CRX (Homo sapiens, UniProt O43186 1-299); conditions: protein: recombinant; tags: N-terminal GST; dsDNA, one strand shown
CRX, sequence (O43186 whole entry): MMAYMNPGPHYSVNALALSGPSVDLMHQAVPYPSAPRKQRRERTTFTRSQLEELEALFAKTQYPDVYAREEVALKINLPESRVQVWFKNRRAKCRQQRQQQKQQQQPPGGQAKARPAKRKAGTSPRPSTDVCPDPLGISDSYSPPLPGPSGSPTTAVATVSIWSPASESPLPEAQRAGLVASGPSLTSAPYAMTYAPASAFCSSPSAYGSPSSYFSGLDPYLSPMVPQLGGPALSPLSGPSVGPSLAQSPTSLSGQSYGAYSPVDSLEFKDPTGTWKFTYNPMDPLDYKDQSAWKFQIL
Outline: as §1

ETV1 = ETV1 (Homo sapiens, UniProt P50549 1-477); conditions: protein: recombinant; tags: N-terminal GST; dsDNA, one strand shown
ETV1, sequence (P50549 whole entry): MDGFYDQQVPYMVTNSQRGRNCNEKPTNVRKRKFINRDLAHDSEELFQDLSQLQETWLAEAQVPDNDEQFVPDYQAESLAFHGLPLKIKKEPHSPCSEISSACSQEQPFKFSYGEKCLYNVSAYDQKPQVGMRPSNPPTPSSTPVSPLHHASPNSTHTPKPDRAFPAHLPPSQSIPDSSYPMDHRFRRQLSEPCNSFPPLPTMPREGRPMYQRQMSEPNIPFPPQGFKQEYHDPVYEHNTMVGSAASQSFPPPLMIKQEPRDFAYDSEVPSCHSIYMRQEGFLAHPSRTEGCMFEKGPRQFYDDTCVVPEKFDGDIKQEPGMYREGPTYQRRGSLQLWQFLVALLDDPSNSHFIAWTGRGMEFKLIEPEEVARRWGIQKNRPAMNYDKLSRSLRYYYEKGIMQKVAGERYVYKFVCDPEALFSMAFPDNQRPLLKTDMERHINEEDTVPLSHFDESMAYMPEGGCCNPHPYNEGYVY
Outline: as §1

ERF = target: T6, ERF (Homo sapiens, UniProt P50548 1-548); conditions: protein: recombinant; tags: N-terminal GST; dsDNA, one strand shown
T6 sequence: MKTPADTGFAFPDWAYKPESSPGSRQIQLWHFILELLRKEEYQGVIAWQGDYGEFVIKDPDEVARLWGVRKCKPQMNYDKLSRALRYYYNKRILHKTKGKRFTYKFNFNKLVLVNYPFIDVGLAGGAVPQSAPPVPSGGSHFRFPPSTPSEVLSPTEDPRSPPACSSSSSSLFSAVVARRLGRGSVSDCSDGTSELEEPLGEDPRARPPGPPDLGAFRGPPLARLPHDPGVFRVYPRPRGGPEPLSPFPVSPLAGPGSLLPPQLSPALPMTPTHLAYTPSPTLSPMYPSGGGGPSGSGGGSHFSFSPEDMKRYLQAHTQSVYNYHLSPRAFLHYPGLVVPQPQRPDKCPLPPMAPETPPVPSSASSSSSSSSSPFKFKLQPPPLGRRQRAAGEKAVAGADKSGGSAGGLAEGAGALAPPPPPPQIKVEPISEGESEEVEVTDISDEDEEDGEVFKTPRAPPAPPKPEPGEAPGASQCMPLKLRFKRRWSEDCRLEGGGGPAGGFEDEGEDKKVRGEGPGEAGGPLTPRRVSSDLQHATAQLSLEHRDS
Outline: as §1

ETV3L = target: T7, ETV3L (Homo sapiens, UniProt Q6ZN32 1-361); conditions: protein: recombinant; tags: N-terminal GST; dsDNA, one strand shown
T7 sequence: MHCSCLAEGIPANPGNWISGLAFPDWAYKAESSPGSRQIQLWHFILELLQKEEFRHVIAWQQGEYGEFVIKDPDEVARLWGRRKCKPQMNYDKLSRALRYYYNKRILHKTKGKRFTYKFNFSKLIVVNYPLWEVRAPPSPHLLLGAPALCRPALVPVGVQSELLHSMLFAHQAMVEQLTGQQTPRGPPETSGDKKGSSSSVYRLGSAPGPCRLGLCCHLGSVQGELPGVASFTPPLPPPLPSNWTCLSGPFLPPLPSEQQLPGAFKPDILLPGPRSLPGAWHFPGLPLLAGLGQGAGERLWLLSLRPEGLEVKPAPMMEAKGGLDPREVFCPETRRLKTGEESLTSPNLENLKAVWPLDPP
Outline: as §1

ETS2 = target: T8, ETS2 (Homo sapiens, UniProt P15036 1-469); conditions: protein: recombinant; tags: N-terminal GST; dsDNA, one strand shown
T8 sequence: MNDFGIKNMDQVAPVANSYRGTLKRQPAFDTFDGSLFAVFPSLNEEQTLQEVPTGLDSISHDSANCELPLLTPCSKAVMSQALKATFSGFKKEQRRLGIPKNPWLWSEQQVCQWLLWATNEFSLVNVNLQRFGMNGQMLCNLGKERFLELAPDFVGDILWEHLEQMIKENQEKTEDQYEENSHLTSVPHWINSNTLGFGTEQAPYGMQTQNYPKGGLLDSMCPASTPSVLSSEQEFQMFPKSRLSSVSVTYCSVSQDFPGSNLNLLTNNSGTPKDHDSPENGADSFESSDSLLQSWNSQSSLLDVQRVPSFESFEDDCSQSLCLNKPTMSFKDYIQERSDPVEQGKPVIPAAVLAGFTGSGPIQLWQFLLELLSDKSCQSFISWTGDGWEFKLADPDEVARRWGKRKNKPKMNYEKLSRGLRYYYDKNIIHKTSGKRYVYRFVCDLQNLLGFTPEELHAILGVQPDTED
Outline: as §1

SPDEF = target: T9, SPDEF (Homo sapiens, UniProt O95238 1-335); conditions: protein: recombinant; tags: N-terminal GST; dsDNA, one strand shown
T9 sequence: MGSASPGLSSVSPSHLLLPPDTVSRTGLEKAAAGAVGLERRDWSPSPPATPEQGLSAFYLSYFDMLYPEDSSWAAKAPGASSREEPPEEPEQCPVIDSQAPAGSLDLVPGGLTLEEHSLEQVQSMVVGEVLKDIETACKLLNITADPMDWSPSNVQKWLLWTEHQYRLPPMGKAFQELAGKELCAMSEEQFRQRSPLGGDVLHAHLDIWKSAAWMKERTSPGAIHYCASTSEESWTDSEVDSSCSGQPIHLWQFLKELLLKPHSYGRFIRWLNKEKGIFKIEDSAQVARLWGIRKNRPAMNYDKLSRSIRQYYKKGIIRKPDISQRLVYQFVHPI
Outline: as §1

ETV7 = target: T10, ETV7 (Homo sapiens, UniProt Q9Y603 1-341); conditions: protein: recombinant; tags: N-terminal GST; dsDNA, one strand shown
T10 sequence: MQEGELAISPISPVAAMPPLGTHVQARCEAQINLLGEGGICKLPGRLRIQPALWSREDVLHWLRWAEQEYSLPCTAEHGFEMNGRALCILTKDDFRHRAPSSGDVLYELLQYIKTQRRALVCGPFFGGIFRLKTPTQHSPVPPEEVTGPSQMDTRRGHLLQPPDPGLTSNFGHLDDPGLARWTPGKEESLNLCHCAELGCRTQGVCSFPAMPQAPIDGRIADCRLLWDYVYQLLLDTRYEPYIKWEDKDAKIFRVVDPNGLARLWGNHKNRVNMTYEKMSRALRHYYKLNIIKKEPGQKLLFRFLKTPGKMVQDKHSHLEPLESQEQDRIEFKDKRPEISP
Outline: as §1

ELF5 = target: T11, ELF5 (Homo sapiens, UniProt Q9UKW6-2 1-255); conditions: protein: recombinant; tags: N-terminal GST; dsDNA, one strand shown
T11 sequence: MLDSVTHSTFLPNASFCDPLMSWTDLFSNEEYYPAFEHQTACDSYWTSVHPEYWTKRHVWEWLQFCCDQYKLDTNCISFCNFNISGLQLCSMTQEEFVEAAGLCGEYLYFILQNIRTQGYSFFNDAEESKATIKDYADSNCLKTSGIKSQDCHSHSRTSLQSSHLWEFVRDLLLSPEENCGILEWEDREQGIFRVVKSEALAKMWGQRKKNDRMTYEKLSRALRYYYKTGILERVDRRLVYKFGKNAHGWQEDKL
Outline: as §1

ETV3 = target: T12, ETV3 (Homo sapiens, UniProt P41162-2 1-143); conditions: protein: recombinant; tags: N-terminal GST; dsDNA, one strand shown
T12 sequence: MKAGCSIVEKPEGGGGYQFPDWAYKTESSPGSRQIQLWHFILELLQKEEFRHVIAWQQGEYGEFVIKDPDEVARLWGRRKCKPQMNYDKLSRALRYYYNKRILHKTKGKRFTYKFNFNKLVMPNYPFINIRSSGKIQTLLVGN
Outline: as §1

ETV6 = ETV6 (Homo sapiens, UniProt P41212 1-452); conditions: protein: recombinant; tags: N-terminal GST; dsDNA, one strand shown
ETV6, sequence (P41212 whole entry): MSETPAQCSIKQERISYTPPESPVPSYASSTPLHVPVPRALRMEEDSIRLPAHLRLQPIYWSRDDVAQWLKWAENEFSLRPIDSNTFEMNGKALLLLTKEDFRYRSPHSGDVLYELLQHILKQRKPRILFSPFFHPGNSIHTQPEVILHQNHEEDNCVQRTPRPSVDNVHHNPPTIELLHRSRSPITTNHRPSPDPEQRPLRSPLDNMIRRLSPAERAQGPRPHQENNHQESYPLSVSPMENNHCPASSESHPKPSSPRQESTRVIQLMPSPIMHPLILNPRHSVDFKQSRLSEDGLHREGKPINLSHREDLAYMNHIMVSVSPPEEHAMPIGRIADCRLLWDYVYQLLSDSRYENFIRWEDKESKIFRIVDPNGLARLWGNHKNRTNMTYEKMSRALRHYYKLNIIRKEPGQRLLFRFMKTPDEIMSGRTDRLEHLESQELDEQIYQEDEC
Outline: as §1

Sequence: TCCTCG
- binding signal (FEV): 1.37 fold enrichment (6-mer frequency, TF over GST control)
- binding signal (ETV5): 1.51 fold enrichment (6-mer frequency, TF over GST control)
- binding signal (HSF1): 1.54 fold enrichment (6-mer frequency, TF over GST control)
- binding signal (SPIC): 1.45 fold enrichment (6-mer frequency, TF over GST control)
- binding signal (ELF4): 1.51 fold enrichment (6-mer frequency, TF over GST control)
- binding signal (ELK4): 1.41 fold enrichment (6-mer frequency, TF over GST control)
- binding signal (ETV2): 1.66 fold enrichment (6-mer frequency, TF over GST control)
- binding signal (ELF3): 1.53 fold enrichment (6-mer frequency, TF over GST control)
- binding signal (CRX): 1.37 fold enrichment (6-mer frequency, TF over GST control)
- binding signal (ETV1): 1.65 fold enrichment (6-mer frequency, TF over GST control)
- binding signal (ERF): 1.48 fold enrichment (6-mer frequency, TF over GST control)
- binding signal (ETV3L): 1.57 fold enrichment (6-mer frequency, TF over GST control)
- binding signal (ETS2): 1.35 fold enrichment (6-mer frequency, TF over GST control)
- binding signal (SPDEF): 1.33 fold enrichment (6-mer frequency, TF over GST control)
- binding signal (ETV7): 1.49 fold enrichment (6-mer frequency, TF over GST control)
- binding signal (ELF5): 1.93 fold enrichment (6-mer frequency, TF over GST control)
- binding signal (ETV3): 1.5 fold enrichment (6-mer frequency, TF over GST control)
- binding signal (ETV6): 1.48 fold enrichment (6-mer frequency, TF over GST control)
